# Active and inactive are the calls of the source. Rule for the calls: active = hit-call score of the fitted dose curve at least 0.9, where 1 is the maximum; inactive = score below 0.9.
# Target: human Adenosine Receptor A1 Agonism, ADORA1 (gene 134) (UniProt P30542)
# Assay: ERF_FR_GPCR_hADORA1: Eurofins (ERF) G Protein-Coupled Receptor (GPCR) Radioligand Binding LeadHunter Assay for human Adenosine Receptor A1 Agonism
# Procedure: ERF_FR_GPCR_hADORA1 is a biochemical, single-readout assay that uses extracted gene-proteins in a cell-free assay. Measurements were taken 1 hour after chemical dosing in a 96-well plate. See A1 Human Adenosine GPCR Binding (Agonist Radioligand) Assay, Cerep.ERF_FR_GPCR_hADORA1 is an assay component calculated from the ERF_FR_GPCR_hADORA1 assay. It is designed to measure radioligand binding using a type of binding reporter as detected by scintillation counting with radiometry technology.Data from the assay component ERF_FR_GPCR_hADORA1 was analyzed at the assay endpoint, ERF_FR_GPCR_hADORA1, in the positive analysis fitting direction relative to DMSO as the negative control and baseline of activity. Using a type of binding reporter, […] activity can be used to understand changes in binding as they relate to gene ADORA1. To generalize the intended target to other relatable targets, this assay endpoint is annotated to the gpcr intended target family, where the subfamily is adenosine.
# 2) Dose Response: 90 ul of 10 mM stock -OR- 1 mg (pre-weighed) for a top concentration at 10 uM.
# Sequence of human Adenosine Receptor A1 Agonism, ADORA1 (gene 134) (P30542 whole entry, looked up): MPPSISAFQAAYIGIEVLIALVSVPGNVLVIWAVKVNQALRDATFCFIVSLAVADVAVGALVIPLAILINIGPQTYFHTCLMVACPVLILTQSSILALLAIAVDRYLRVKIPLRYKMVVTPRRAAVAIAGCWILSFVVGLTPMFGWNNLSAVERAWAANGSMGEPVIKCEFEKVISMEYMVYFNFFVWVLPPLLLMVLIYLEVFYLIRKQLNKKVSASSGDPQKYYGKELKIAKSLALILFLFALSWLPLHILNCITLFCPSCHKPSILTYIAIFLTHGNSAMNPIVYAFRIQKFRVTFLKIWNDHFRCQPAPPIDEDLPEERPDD
row,Compound,AC50
1,O=C(/C=C/c1ccc(O)cc1)CC(=O)/C=C/c1ccc(O)cc1,1920 nM (active)
